# Laboratory results from PubChem BioAssay (EPA / NIEHS).
# Several values for one entry are separate records, joined by “and”; a condition that tells them apart may be missing. Equal entries are not always repeated. Inconclusive results are not listed. The source holds several records for some structures; these can differ, active in one and inactive in another. Activity calls are given as the source filed them. The calls were made as follows, unless noted: active = hit-call score of the fitted dose curve at least 0.9, where 1 is the maximum; inconclusive = response in the unintended direction; inactive = score below 0.9.
# Experiments:
# [1] = system: Sodium/Iodide Symporter (NIS), SLC5A5 (gene 6528); assay: CPHEA_Stoker_NIS_Inhibition_RAIU: CPHEA's Radioactive Iodide Uptake (RAIU) Assay for Sodium/Iodide Symporter (NIS) Inhibition, Stoker and Laws Labs (AID 2283841)
# In short: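 Test chemicals, six concentrations from 0.001 to 100uM in 0.5% DMSO, were co-incubated with carrier-free 125I (final 329pM) on hNIS-HEK293T-EPA monolayers in pH 7.4 HEPES-buffered HBSS. Plates stood 2 hours at room temperature, then were washed cold and counted.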
# [2] = CPHEA_Stoker_NIS_Cytotoxicity: Cytotoxicity Assessment for CPHEA's Radioactive Iodide Uptake (RAIU) Assay for Sodium/Iodide Symporter (NIS) Inhibition, Stoker and Laws Labs (AID 2283897);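 as to AC50: active means loss of ATP signal versus DMSO meaning cytotoxicity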
# In short: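 Viability in hNIS-HEK293T-EPA cells is scored as a drop in luciferase-detected ATP following 2-hour room-temperature exposure (0.001–100uM; triplicate wells, three cell passages), with DMSO as negative control.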
# [3] = CEETOX_H295R_11DCORT_noMTC: CeeTox H295R High-throughput Steroidogenesis Assay for 11-Deoxycortisol (11DCORT), maximum tolerated concentration (MTC) filtered results only (AID 2283911; active = hit-call score of the fitted dose curve at least 0.9, where 1 is the maximum; inactive = score below 0.9); conditions: actives raise or lower the signal
# Protocol: CEETOX_H295R is a cell-based, multiplexed-readout assay that uses H295R, a human adrenal gland cell line, with measurements taken at 48 hours after chemical dosing in a 96-well plate.CEETOX_H295R_11DCORT_noMTC is one of 12 assay component(s) measured or calculated from the CEETOX_H295R assay (11 hormones and 1 viability assay). It is designed to make measurements of hormone induction, a form of inducible reporter, as detected with absorbance signals by HPLC-MS-MS technology. The concentrations for these components have not been pre-filtered for the maximum tolerated concentration (MTC) based on the MTT assay (_noMTC).Data from the assay component CEETOX_H295R_11DCORT_noMTC was analyzed into 1 assay endpoint. This assay endpoint, CEETOX_H295R_11DCORT_noMTC, was analyzed with bidirectional fitting relative to DMSO as the negative control and baseline of activity. […]
# Cell culture and media preparation procedures were conducted in accordance with OECD Test No. 456 guidelines, with minor modifications. […] For steroid quantification, media samples were shipped to OpAns, LLC (Durham, NC) on dry ice, and samples were thawed to room temperature prior to liquid-liquid extraction. […] Steroid hormones were separated by HPLC, eluted using a reverse phase C18 gradient with electrospray positive ionization, followed by quantification by tandem mass spectrometry (MS/MS). […]
# [4] = CEETOX_H295R_OHPREG_noMTC: CeeTox H295R High-throughput Steroidogenesis Assay for OH-Pregnenolone (OHPREG), maximum tolerated concentration (MTC) filtered results only (AID 2283912; active = hit-call score of the fitted dose curve at least 0.9, where 1 is the maximum; inactive = score below 0.9); conditions: actives raise or lower the signal
# In short: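 Readout is HPLC-MS/MS quantification of 17alpha-hydroxypregnenolone released by forskolin-stimulated H295R cells over 48 h of chemical exposure, DMSO as baseline.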
# [5] = CEETOX_H295R_OHPROG_noMTC: CeeTox H295R High-throughput Steroidogenesis Assay for OH-Progesterone (OHPROG), maximum tolerated concentration (MTC) filtered results only (AID 2283914; active = hit-call score of the fitted dose curve at least 0.9, where 1 is the maximum; inactive = score below 0.9); conditions: actives raise or lower the signal
# In short: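 Analysis uses all tested concentrations, without maximum-tolerated-concentration screening by MTT. H295R cells, forskolin-primed (10 uM, 48 h), receive chemical for 48 h; hormone in medium measured by HPLC-MS/MS, with bidirectional curve fitting against DMSO.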
# [6] = target: zebrafish Thyroid Hormone Receptor beta (TRb), thrb (gene 30607) (UniProt Q9PVE4); assay: ATG_zfTRb_XSP2: Attagene TRANS-FACTORIAL Multi-Species (XSP1) HepG2 Assay for zebrafish Thyroid Hormone Receptor beta (TRb) (AID 2283836);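 as to AC50: potency for induction of reporter signal above DMSO so agonist direction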
# In short: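 Reporter transcripts measured by RT-PCR, 6-FAM labelling, HpaI digestion and capillary electrophoresis after 24 h chemical exposure. Human HepG2 cells carry an exogenous zebrafish TRb-GAL4 chimera; medium included 3 nM 6-alpha-fluorotestosterone plus 1.5 nM norgestrel.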
# [7] = target: human Thyroid hormone Receptor alpha (TRa), THRA (gene 7067) (UniProt P10827); assay: ATG_hTRa_XSP2: Attagene TRANS-FACTORIAL Multi-Species (XSP2) HepG2 Assay for human Thyroid hormone Receptor alpha (TRa) (AID 2283838)
# In short: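 Reporter transcripts were read by RT-PCR with fluorescent primer extension, HpaI digestion and capillary electrophoresis. These came from HepG2 cells carrying multiplexed TRa-Gal4 TRANS constructs, harvested 24 hours after dosing. The medium also held 6-alpha-fluorotestosterone (3 nM) and norgestrel (1.5 nM), and increases were fitted against DMSO.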
# [8] = target: frog Thyroid hormone Receptor alpha (TRa), thra-a (gene 397942) (UniProt P15204); assay: ATG_frTRa_XSP2: Attagene TRANS-FACTORIAL Multi-Species (XSP2) HepG2 Assay for frog Thyroid hormone Receptor alpha (TRa) (AID 2283839);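 as to AC50: AC50 reflects induction of frog TRa-driven reporter mRNA above DMSO baseline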
# In short: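 Frog thyroid receptor alpha was tested as an exogenous NR-Gal4 fusion in transiently transfected HepG2 cells. After 24 h chemical treatment, reporter mRNA induction was quantified by RT-PCR and capillary electrophoresis, with gain-of-signal analysed relative to DMSO.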
# [9] = target: human Thyroid hormone Receptor beta (TRb), THRB (gene 7068) (UniProt P10828); assay: ATG_hTRb_XSP2: Attagene TRANS-FACTORIAL Multi-Species (XSP2) HepG2 Assay for human Thyroid hormone Receptor beta (TRb) (AID 2283840);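 also: actives raise reporter mRNA so potency reflects agonist-like gain of signal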
# In short: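 In this cell-based multiplex, HepG2 liver cells carrying transfected GAL4-UAS reporter constructs are exposed to chemical for 24 hours, then reporter transcripts are measured by RT-PCR with capillary electrophoresis, scored as gain of signal against DMSO.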
# [10] = ATG_XTT_Cytotoxicity_XSP2: Cytotoxicity Assessment in the Attagene TRANS-FACTORIAL Multi-Species (XSP2) HepG2 Assay (AID 2283837)
# In short: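 XTT-based cell number read-out in human HepG2 liver cells carrying transfected reporter units, measured 24 h after chemical dosing. Activity is signal loss versus DMSO baseline.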
# Chain of zebrafish Thyroid Hormone Receptor beta (TRb), thrb (gene 30607) (Q9PVE4 whole entry, looked up, the tested form may be a part): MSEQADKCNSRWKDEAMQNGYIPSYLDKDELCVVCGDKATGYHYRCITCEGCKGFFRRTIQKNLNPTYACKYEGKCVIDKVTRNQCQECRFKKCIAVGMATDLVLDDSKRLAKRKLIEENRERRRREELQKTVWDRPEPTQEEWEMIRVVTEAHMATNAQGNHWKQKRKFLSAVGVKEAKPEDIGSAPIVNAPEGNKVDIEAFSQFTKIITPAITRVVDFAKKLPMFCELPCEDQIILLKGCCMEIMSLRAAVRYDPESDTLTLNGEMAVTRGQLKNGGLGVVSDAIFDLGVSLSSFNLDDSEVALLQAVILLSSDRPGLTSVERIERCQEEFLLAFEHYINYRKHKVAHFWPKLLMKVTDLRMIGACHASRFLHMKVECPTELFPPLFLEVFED
# Chain of human Thyroid hormone Receptor beta (TRb), THRB (gene 7068) (P10828 whole entry, looked up, the tested form may be a part): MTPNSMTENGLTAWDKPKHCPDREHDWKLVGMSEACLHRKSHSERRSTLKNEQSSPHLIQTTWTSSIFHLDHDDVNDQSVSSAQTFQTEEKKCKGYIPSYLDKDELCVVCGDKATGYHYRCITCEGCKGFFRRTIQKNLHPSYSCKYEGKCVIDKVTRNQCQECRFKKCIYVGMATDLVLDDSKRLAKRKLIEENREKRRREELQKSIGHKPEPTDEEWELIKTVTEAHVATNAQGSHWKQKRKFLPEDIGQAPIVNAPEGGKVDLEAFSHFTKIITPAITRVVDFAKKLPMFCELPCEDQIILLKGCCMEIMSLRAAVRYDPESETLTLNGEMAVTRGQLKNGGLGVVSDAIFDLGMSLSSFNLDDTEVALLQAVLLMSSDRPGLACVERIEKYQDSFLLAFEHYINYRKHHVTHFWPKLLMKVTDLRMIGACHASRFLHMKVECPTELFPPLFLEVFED
# Chain of human Thyroid hormone Receptor alpha (TRa), THRA (gene 7067) (P10827 whole entry, looked up, the tested form may be a part): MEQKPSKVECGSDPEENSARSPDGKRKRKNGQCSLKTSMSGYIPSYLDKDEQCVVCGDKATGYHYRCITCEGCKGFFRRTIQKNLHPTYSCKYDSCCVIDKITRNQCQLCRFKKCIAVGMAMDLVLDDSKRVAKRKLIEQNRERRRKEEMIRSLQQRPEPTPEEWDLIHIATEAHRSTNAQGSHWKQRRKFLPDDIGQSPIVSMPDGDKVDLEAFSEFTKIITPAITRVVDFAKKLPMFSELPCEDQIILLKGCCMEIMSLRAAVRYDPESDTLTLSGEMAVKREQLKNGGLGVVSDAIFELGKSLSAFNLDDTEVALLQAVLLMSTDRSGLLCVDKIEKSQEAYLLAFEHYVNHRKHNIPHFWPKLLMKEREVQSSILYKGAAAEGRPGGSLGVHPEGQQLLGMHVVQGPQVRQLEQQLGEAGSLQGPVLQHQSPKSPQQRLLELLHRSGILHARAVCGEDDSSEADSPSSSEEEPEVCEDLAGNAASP
# Chain of frog Thyroid hormone Receptor alpha (TRa), thra-a (gene 397942) (P15204 whole entry, looked up, the tested form may be a part): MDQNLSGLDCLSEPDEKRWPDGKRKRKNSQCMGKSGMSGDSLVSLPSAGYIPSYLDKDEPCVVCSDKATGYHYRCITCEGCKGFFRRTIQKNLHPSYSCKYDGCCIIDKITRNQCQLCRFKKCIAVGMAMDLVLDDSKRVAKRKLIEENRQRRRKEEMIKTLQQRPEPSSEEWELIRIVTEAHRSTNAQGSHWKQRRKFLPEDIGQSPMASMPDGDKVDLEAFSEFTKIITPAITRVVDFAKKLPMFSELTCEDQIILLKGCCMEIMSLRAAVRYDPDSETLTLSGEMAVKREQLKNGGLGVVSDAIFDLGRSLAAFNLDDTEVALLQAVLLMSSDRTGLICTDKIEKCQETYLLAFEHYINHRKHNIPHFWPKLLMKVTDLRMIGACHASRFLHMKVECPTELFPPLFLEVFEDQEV
smiles,measurement,setting,value
COc1cc(C(C)(C)C)c(O)c(C(C)(C)C)c1,outcome,[1],inactive
same,outcome,[2],inactive
CCN(CC)c1ccc2c(-c3ccccc3C(=O)O)c3ccc(=[N+](CC)CC)cc-3oc2c1,outcome,[1],inactive
same,AC50,[2],13.3 µM (active)
Cc1ccc(C(C)C)cc1O,outcome,[3],inactive
same,outcome,[4],inactive
same,AC50,[5],33 µM (active)
O=C1c2ccccc2C(=O)N1SC1CCCCC1,outcome,[1],inactive
same,AC50,[2],79.4 µM (active)
O=C(Oc1ccccc1)c1ccc(O)cc1,outcome,[6],inactive
same,outcome,[7],inactive
same,AC50,[8],166 µM (active)
same,outcome,[8],inactive
same,outcome,[9],inactive
same,outcome,[2],inactive
CC1CC(OC(=O)c2ccccc2O)CC(C)(C)C1 (stereo not drawn),outcome,[3],inactive
same,outcome,[4],inactive
same,outcome,[5],inactive
CN(CCOc1ccc(CC2SC(=O)NC2=O)cc1)c1ccccn1 (stereo not drawn),outcome,[6],inactive
same,outcome,[8],inactive
CCCCCCCCCCCCCCCCCC(=O)OCC(CC)CCCC (stereo not drawn),outcome,[1],inactive
same,outcome,[2],inactive
Cc1ccc(S)cc1,outcome,[1],inactive
same,outcome,[2],inactive
c1ccc2[nH]ccc2c1,outcome,[1],inactive
CCN(CC)CCOC(=O)c1ccc(N)cc1,outcome,[1],inactive
same,outcome,[2],inactive
CCCCCCCCCCCCN,outcome,[6],inactive
same,outcome,[8],inactive
CC(C)=CCCC(C)=CCCC(C)=CCO,outcome,[1],inactive
same,outcome,[2],inactive
CCCCCCCCC,outcome,[1],inactive
same,outcome,[2],inactive
CCCCCCCCCCCCCOS(=O)(=O)O,outcome,[1],inactive
same,outcome,[2],inactive
c1ccc(CCCc2ccccn2)cc1,outcome,[1],inactive
same,outcome,[2],inactive
CC(C)=CCC[C@](C)(O)[C@@H]1CC=C(C)CC1,outcome,[2],inactive
CC(C)C[C@H]1C(=O)N2CCC[C@H]2[C@]2(O)O[C@](NC(=O)[C@@H]3C=C4c5cccc6[nH]c(Br)c(c56)C[C@H]4N(C)C3)(C(C)C)C(=O)N12,outcome,[1],inactive
same,outcome,[2],inactive
CSc1nc(NC2CC2)nc(NC(C)(C)C)n1,AC50,[1],10 µM (active)
same,outcome,[2],inactive
BrC1CCC(Br)C(Br)CCC(Br)C(Br)CCC1Br (stereo not drawn),outcome,[1],inactive
same,outcome,[2],inactive
CN(C)C(=N)N=C(N)N,outcome,[6],inactive
same,outcome,[8],inactive
same,outcome,[9],inactive
Cc1ccc(O)c(C(C)(C)C)c1,outcome,[1],inactive
same,outcome,[2],inactive
O=c1cc(-c2ccccc2)oc2cc(O)cc(O)c12,AC50,[6],100 µM (active)
same,outcome,[6],inactive
same,outcome,[10],inactive
same,AC50,[7],10.9 µM (active) and 7.51 µM (active)
same,AC50,[8],26.2 µM (active) and 1.8 µM (active)
same,AC50,[9],100 µM (active)
same,outcome,[9],inactive
same,outcome,[1],inactive
same,outcome,[2],inactive
